# Potency and affinity values are given separately. Inconclusive results are not listed. A number with no mark means an inactive call.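 The calls were made as follows: active = signal loss with fitted half-maximal concentration at or below twice the top valid tested dose in every test run; inconclusive = runs disagree, flat 30 to 70% signal loss, or poor fit; inactive = all runs flat, opposite direction, or potency beyond limit.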
# Experiment: HEK293T cytotoxicity, dose response, cytotoxicity control for miR-122 modulator project, cell-based, inhibitor set, cherry-pick, set 2 (AID 720697);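 also: 0% = median of neutral control wells and -100% = MG132 positive control wells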
# Settings: HEK293T viability, CellTiter-Glo luminescence, 48 h; series mostly up to 26 µM; activity change, negative = cytotoxicity: at the top concentration
row,SMILES,"activity change, negative = cytotoxicity [%]"
1,COC(=O)C[C@@H]1CC[C@@H]2[C@H](COc3ccc(NC(=O)c4cc(F)cc(F)c4)cc3C(=O)N2C)O1,146
2,C[C@H]1CCCCO[C@H](CN(C)Cc2ccc3c(c2)OCO3)[C@@H](C)CN([C@@H](C)CO)C(=O)c2cc(NC(=O)Nc3cccc4ccccc34)ccc2O1,113
3,CN(C)CCCNC(=O)C[C@H]1CC[C@H]2[C@H](COc3ccc(NC(=O)c4cccc(F)c4)cc3C(=O)N2C)O1,30.3
4,CO[C@@H]1CN(C)C(=O)c2ccc(NS(=O)(=O)c3ccc(C)cc3)cc2OC[C@@H](C)N(C(=O)NC(C)C)C[C@H]1C,-15.2
5,COc1ccc(S(=O)(=O)N(C)C[C@@H]2Oc3cc(-c4cccc(F)c4)ccc3S(=O)(=O)N([C@H](C)CO)C[C@H]2C)cc1,-5.58
6,COc1ccccc1CNc1nc(Nc2ccccc2Cl)c2sccc2n1,42
7,COC(=O)C[C@H]1CC[C@H]2[C@@H](COc3ccc(NC(=O)Nc4c(C)noc4C)cc3C(=O)N2C)O1,110
8,CN1C(=O)c2cc(NC(=O)c3cccs3)ccc2OC[C@@H]2O[C@H](CC(=O)NCCN3CCCCC3)CC[C@H]21,61.8
9,COc1cccc(C(=O)N2C[C@H]3[C@@H](c4ccccc42)[C@H](CO)N3C(C)=O)c1,59.5
10,Cc1cc(C)cc(NC(=O)Nc2ccc3c(c2)C(=O)N(C)[C@@H]2CC[C@H](CC(=O)O)O[C@@H]2CO3)c1,-11.5
11,C/C=C/c1ccc([C@@H]2[C@@H](CO)N(C(C)=O)[C@H]2CN(C(=O)COC)C(C)C)cc1,-3.91
12,COc1cccc(CNC(=O)C[C@@H]2CC[C@H]3[C@H](COc4ccc(NS(=O)(=O)c5ccccc5F)cc4C(=O)N3C)O2)c1,87.4
